From paper PMC4552634, “A New Set of Chemical Starting Points with Plasmodium falciparum Transmission-Blocking Potential for Antimalarial Drug Discovery” (PLoS ONE, 2015)
Read-outs that look alike come from different tables or passages of the source. The whole screen tested about 13,000 compounds, of which about 3,200 (25%) showed an effect of 50% or more. The list shows a part of the results.

System: P. falciparum stage V gametocytes
Parameters: BacTiter-Glo ATP luminescence viability of purified stage V gametocytes in 384-well plates, per cent inhibition versus DMSO
Conditions: 48 h, 5 µM, inhibitor

| SMILES | % Inhibition [%] | % Inhibition (% Inhibition) [%] |
| --- | --- | --- |
| Cc1noc(C)c1-c1cccc(CNCc2cccc(-c3cccc(-c4nc5ccccc5[nH]4)c3)c2)c1.O=C(O)C(F)(F)F [TCMDC-133065] | 2.097 | – |
| Cc1ccccc1C1CCN(C2CCC(NC(=O)/C=C/c3ccc(C(F)(F)F)cc3)CC2)CC1 (stereo not drawn) [TCMDC-133511] | -86.18 | – |
| Cc1cc(=O)c(-c2ccc(OCc3ccc(OC(F)(F)F)cc3)cc2)c(C)[nH]1 [TCMDC-132123] | 25.03 | – |
| CCCN(CCC)C(=S)N=Nc1c(O)[nH]c2ccccc12 [TCMDC-138078] | -20.57 | – |
| CN(Cc1cnc2nc(N)nc(N)c2n1)c1ccc(C(=O)NC(CCC(=O)O)C(=O)O)cc1 (stereo not shown) [TCMDC-123832] | – | 33.25 |
| Nc1nc(N)c2c(CCc3ccc4ccccc4c3)cccc2n1 [TCMDC-141975] | -16.21 | – |
| CC(C)CCCC(C)(C)NC[C@@H](O)[C@H](Cc1ccccc1)NC(=O)c1cccc(OCC2CC2)c1 [TCMDC-136556] | 100.1 | – |
| Cc1cccc2[nH]c(-c3cccc(-c4cccc(NC(=O)c5cnn6cccnc56)c4)c3)nc12 [TCMDC-136867] | -0.6551 | – |
| Cc1ccc(F)c(NC(=O)c2c(-c3c(F)cccc3Cl)noc2C)c1 [TCMDC-125643] | -20.89 | – |
| COC(=O)c1ccc(-c2ccc(C(=O)NCC3CCN(c4nc(N)c5cc(OC)c(OC)cc5n4)CC3)cc2)cc1 [TCMDC-138721] | 127 | – |
| O=C(/C=C/c1ccc(Cl)c(Cl)c1)NCCCCCN1CCC(c2c[nH]c3ccccc23)C(O)C1 (stereo not shown) [TCMDC-139656] | – | -35.83 |
| CCN(CCCN1CCCCC1)c1cc(C)nc(Nc2cccc(C(F)(F)F)c2)n1 [TCMDC-132451] | 9.673 | – |
| CCN1CCN(Cc2ccc3nc(-c4cc(C)n(Cc5cc(Cl)ccc5OCc5ccccc5)n4)[nH]c3c2)CC1 [TCMDC-136884] | 23.91 | – |
| Cn1nc(-c2ccc(NC(=O)Nc3cc(C(F)(F)F)ccc3F)c(F)c2)c2cnc(NCCCn3ccnc3)nc21 [TCMDC-141612] | 3.105 | – |
| O=C(Nc1ccnc(-c2cccnc2)n1)c1cc(C(F)(F)F)cc(C(F)(F)F)c1 [TCMDC-124516] | 40.18 | – |
| c1ccc2c(c1)CN(CC1CC1)CC1(CCN(Cc3c[nH]c4cnccc34)CC1)O2 [TCMDC-133375] | -19.67 | – |
| COc1ccc2nccc(N3CCCN(CCNS(=O)(=O)c4ccc5c(c4)NC(=O)CS5)CC3)c2n1 [TCMDC-134651] | 20.86 | – |
| CCn1c(-c2nonc2N)nc2cnc(Oc3cccc(NC(=O)c4ccc(OCCCN5CCCCC5)cc4)c3)cc21 [TCMDC-135764] | -4.348 | – |
| CC(C)CNCc1cccc(-c2ccc(CNc3ccc4ncccc4c3)cc2)c1 [TCMDC-140722] | 48.08 | – |
| O=C(O)C(F)(F)F.c1cc(CNCC2CCCO2)cc(-c2ccc(-c3nc4ccccc4[nH]3)s2)c1 (stereo not shown) [TCMDC-133107] | -4.99 | – |

| SMILES | % Inhibition [%] | % Inhibition (% Inhibition) [%] |
| --- | --- | --- |
| CNC(=O)C1Cc2c([nH]c3c(C)cccc23)C2(N1)C(=O)Nc1ccc(OC(F)(F)F)cc12 (stereo not drawn) [TCMDC-140663] | 46.7 | – |
| O=C(Nc1ccc2c(c1)CCC2)c1cccc(CN2CCCN(Cc3cccc(O)c3)CC2)c1 [TCMDC-135957] | 14.29 | – |
| O=C(Cc1ccccc1)NC(c1ccco1)c1cc(Cl)c2cccnc2c1O (stereo not drawn) [TCMDC-125561] | -24.24 | – |
| CN1CCN(CC(=O)Nc2ccc(-c3ccc(-c4nc5ccccc5[nH]4)s3)cc2)CC1 [TCMDC-136971] | -13.63 | – |
| NC(N)=NN=CC(=O)Nc1cccc(C(F)(F)F)c1 [TCMDC-137563] | 10.63 | – |
| COc1ccc(CCNC(=O)c2ccc(-n3cc(NC(=O)c4cccnc4)cn3)cc2)cc1OC [TCMDC-124665] | 38.46 | – |
| CN(c1ccc(NC(=O)c2ccc(F)cc2)cc1)C1CCN(Cc2cccc(F)c2)C1 (stereo not shown) [TCMDC-135003] | -17.16 | – |
| COc1cccc(OCC2CCCN(CCCCNC(=O)c3ccc(NC(=O)c4ccc(Cl)cc4)cc3)C2)c1 (stereo not drawn) [TCMDC-138269] | 92.38 | – |
| CCCCCN=C(N)N/N=C/c1c[nH]c2ccc(OC)cc12 [TCMDC-125887] | 106.4 | – |
| NC(=O)c1cccc(C(=O)Nc2cccc(-c3ccc(-c4nc5ccccc5[nH]4)s3)c2)c1 [TCMDC-132195] | 9.45 | – |
| CC(C)C1=NCc2ccc([N+](=O)[O-])cc2C(=O)N1 [TCMDC-131785] | -3.925 | – |
| O=C(Nc1ccc(-c2ccccc2)cc1)Nc1ccc2c(c1)CCNCC2 [TCMDC-133729] | 60.87 | – |
| O=C(NC1CCCCC1)N(Cc1ccc(-c2ccc(CNCc3ccc4c(c3)OCO4)cc2)cc1)C1CCN(Cc2ccccc2)CC1 [TCMDC-140641] | 57.56 | – |
| COc1ccc2nccc([C@@H](O)CN3CCC(NC(=O)C(=Cc4ccc(C#N)cc4)c4ccc(-c5ccccc5)cc4)CC3)c2c1 [TCMDC-141112] | -10.17 | – |
| Cn1c(CN2CCC(N3CCc4cc(NC(=O)c5ccco5)ccc43)C2)cc2ccccc21 (stereo not shown) [TCMDC-135073] | 32.96 | – |
| Oc1ccc2[nH]cc(C3CCN(CCCNCc4ccc(-c5ccccc5)cc4)CC3)c2c1 [TCMDC-139047] | 101.4 | – |
| COc1ccc(CNCc2cccc(-c3cccc(-c4nc5cccc(C)c5[nH]4)c3)c2)cc1.O=C(O)C(F)(F)F [TCMDC-132732] | -64.2 | – |
| COc1ccc(CCNCCCCCNCCCc2ccc(Cl)cc2)cc1OC [TCMDC-131278] | 107.5 | – |
| COc1ccc2ncc(F)c([C@@H](O)CN3CCC(NCc4cc5c(cn4)OCS5)CC3)c2c1 [TCMDC-135862] | 14.45 | – |
| COc1ccc(CN2CCCN(Cc3cccc(NC(=O)c4ccc5ccccc5c4)c3)CC2)cc1 [TCMDC-141853] | -65.02 | – |
